From PubChem BioAssay
Calls of active or inactive are those of the source.

Tests used:
[1] = binders of probe aFSTL3 on microarray, primary screen, stem cell growth factor project, biochemical, small-molecule microarray, fluorescence 635/667 (AID 1064); settings: higher = more signal;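 further: measures binding of the biotinylated anti-FSTL3 antibody to printed compounds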
[2] = binders from COS7 lysate, DM2A8 probe, primary screen, torsin A project, cell lysate, small-molecule microarray, fluorescence 635/667 (AID 1065); settings: higher = more signal, COS7 lysate expressing mutant human TOR1A
[3] = binders of probe aFGF2 on microarray, primary screen, stem cell growth factor project, biochemical, small-molecule microarray, fluorescence 635/667 (AID 1067); settings: higher = more signal;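 further: measures binding of biotinylated aFGF2 protein to printed compounds on slides; z-score merges feature fluorescence and signal-to-noise across triplicate slides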
[4] = binders of probe aFGF10 on microarray, primary screen, stem cell growth factor project, biochemical, small-molecule microarray, fluorescence 635/667 (AID 1071); settings: higher = more signal;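 further: score merges 667 nm spot intensity and signal to noise from triplicate slides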
[5] = biological target: Neurogenic locus notch homolog protein 2 (Homo sapiens) (UniProt Q04721); experiment: Notch2 binders on small-molecule microarrays, primary screen, biochemical, small-molecule microarray, 635 nm fluorescence, stem cell growth factors (AID 1073); settings: Notch2 binding, higher = more signal
[6] = biological target: Pro-neuregulin-1, membrane-bound isoform (Homo sapiens) (UniProt Q02297); experiment: NRG1 binders on small-molecule microarrays, primary screen, psychiatric disease protein project, biochemical, small-molecule microarray, fluorescence 635/667 (AID 1075); settings: NRG1 binding, 635 nm fluorescence, higher = more signal;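 further: score combines 667 nm spot fluorescence with signal to noise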
Chain of Pro-neuregulin-1, membrane-bound isoform (Homo sapiens) (Q02297 whole entry, looked up, the tested form may be a part, canonical isoform): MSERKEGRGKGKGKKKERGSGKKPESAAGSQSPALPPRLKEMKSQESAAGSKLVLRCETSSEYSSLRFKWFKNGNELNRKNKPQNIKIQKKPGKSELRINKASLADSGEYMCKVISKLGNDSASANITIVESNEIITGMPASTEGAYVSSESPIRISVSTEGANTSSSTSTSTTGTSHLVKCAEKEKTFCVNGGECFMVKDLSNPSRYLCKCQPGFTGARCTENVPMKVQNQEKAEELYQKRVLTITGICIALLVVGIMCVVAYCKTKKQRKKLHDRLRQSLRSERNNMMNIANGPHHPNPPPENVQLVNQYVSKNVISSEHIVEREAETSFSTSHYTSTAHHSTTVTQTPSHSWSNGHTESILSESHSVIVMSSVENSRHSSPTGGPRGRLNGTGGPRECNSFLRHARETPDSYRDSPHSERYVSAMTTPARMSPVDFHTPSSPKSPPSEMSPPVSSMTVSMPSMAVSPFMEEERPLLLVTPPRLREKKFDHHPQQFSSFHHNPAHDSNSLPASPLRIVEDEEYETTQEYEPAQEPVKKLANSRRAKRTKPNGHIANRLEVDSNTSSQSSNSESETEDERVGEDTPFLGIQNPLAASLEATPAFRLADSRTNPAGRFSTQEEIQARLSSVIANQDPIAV

[7] = system: Neuregulin-1 EGF-like domain; experiment: binders of neuregulin-1 EGF-like domain, primary screen, biochemical, small-molecule microarray, 635 nm fluorescence (AID 1081); settings: small-molecule microarray binding, higher = more signal;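 further: binding of the protein to compounds printed on small-molecule microarray slides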
[8] = FRG1 promoter luciferase signal modulators, primary screen, FRG1 inhibition for FSHD, cell-based, C2C12 myotubes, firefly/Renilla luciferase, luminescence (AID 1084); settings: higher = more signal, called active from +8 up or from −8 down
[9] = binders of probe aFST on microarray, primary screen, stem cell growth factor project, biochemical, small-molecule microarray, fluorescence 635/667 (AID 1086); settings: higher = more signal;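 further: score merges 667 nm fluorescence with signal-to-noise of each printed compound spot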
[10] = binders of probe aHhip on microarray, primary screen, stem cell growth factor project, biochemical, small-molecule microarray, fluorescence 635/667 (AID 1087); settings: higher = more signal;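 further: score merges spot fluorescence at 667nm with spot signal to noise ratio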
[11] = system: PRMT1 (protein arginine N-methyltransferase 1); experiment: PRMT1 binders on small-molecule microarrays, primary screen, biochemical, small-molecule microarray, 635 nm fluorescence (AID 1088); settings: small-molecule microarray binding, higher = more signal;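 further: binding of Prmt1 protein to compounds spotted on small-molecule microarray slides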
[12] = yeast growth modulation, basal conditions, primary screen, YJM789 clinical isolate, OD600, 24 h (AID 1089);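 further: growth of clinical yeast isolate S. cerevisiae YJM 789 seeded 1000 cells per well; test concentration not given here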; settings: S. cerevisiae YJM789 growth, higher = more signal, called active from +8 up or from −8 down
[13] = fission yeast growth modulation, primary screen, strain 972, OD600, 24 h, no modulator (AID 1090);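 further: basal condition with compound alone and no growth modifier present; test concentration not given here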; settings: S. pombe 972 growth, higher = more signal, called active from +8 up or from −8 down
[14] = S. cerevisiae growth modulation with rapamycin, primary screen, strain BY4716, OD600, 96 h (AID 1091); settings: higher = more signal, called active from +8 up or from −8 down; further: test concentration not given here
[15] = biological target: Torsin-1A-interacting protein 2 (Homo sapiens) (UniProt Q8NFQ8); experiment: LULL1 binders on small-molecule microarray, primary screen, cell lysate, human LULL1 lysate, 635/667 nm fluorescence (AID 1092); settings: hLULL1 lysate binding, 635 nm fluorescence, higher = more signal;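 further: probe is lysate of COS7 cells overexpressing human LULL1; score merges per-feature 667 nm fluorescence with signal-to-noise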
Chain of Torsin-1A-interacting protein 2 (Homo sapiens) (Q8NFQ8 whole entry, looked up): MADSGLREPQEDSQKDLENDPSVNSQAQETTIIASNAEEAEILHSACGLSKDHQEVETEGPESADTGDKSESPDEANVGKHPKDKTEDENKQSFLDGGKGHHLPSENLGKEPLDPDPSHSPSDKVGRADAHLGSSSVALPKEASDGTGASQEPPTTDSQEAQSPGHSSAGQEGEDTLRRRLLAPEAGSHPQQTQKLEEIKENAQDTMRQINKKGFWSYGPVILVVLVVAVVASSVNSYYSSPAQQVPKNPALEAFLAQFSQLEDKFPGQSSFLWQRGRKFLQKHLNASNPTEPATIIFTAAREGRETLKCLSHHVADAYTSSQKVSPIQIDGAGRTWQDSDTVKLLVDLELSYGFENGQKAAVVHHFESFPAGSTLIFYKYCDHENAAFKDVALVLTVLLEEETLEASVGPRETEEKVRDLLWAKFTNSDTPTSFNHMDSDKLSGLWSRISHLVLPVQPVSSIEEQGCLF

[16] = E. coli growth modulation, two-sided OD650, primary screen, E. coli filamentation project, strain DRC41, 24 h (AID 1093); settings: OD650, 24 h, higher = more signal, called active from +8 up or from −8 down;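 further: MC1000 strain lacking acrAB efflux and sulA so SOS filamentation is blocked; test concentration not given here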
[17] = small-molecule microarray binders of probe aLefty2, primary screen, biochemical, biotinylated probe, 635/667 nm fluorescence (AID 1094); settings: higher = more signal;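 further: score merges spot fluorescence near 667 nm with spot signal-to-noise ratio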
[18] = system: Noggin (protein binding on small-molecule microarray); experiment: Noggin binders on small-molecule microarray, primary screen, biochemical, 635/667 nm fluorescence (AID 1095); settings: 635 nm fluorescence, higher = more signal;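 further: score merges 667 nm feature fluorescence with signal to noise over triplicate slides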
[19] = biological target: Neurogenic locus notch homolog protein 3 (Homo sapiens) (UniProt Q9UM47); experiment: NOTCH3 binders on small-molecule microarray, primary screen, biochemical, 635/667 nm fluorescence (AID 1096); settings: NOTCH3 binding, 635 nm fluorescence, higher = more signal
Chain of Neurogenic locus notch homolog protein 3 (Homo sapiens) (Q9UM47 whole entry, looked up): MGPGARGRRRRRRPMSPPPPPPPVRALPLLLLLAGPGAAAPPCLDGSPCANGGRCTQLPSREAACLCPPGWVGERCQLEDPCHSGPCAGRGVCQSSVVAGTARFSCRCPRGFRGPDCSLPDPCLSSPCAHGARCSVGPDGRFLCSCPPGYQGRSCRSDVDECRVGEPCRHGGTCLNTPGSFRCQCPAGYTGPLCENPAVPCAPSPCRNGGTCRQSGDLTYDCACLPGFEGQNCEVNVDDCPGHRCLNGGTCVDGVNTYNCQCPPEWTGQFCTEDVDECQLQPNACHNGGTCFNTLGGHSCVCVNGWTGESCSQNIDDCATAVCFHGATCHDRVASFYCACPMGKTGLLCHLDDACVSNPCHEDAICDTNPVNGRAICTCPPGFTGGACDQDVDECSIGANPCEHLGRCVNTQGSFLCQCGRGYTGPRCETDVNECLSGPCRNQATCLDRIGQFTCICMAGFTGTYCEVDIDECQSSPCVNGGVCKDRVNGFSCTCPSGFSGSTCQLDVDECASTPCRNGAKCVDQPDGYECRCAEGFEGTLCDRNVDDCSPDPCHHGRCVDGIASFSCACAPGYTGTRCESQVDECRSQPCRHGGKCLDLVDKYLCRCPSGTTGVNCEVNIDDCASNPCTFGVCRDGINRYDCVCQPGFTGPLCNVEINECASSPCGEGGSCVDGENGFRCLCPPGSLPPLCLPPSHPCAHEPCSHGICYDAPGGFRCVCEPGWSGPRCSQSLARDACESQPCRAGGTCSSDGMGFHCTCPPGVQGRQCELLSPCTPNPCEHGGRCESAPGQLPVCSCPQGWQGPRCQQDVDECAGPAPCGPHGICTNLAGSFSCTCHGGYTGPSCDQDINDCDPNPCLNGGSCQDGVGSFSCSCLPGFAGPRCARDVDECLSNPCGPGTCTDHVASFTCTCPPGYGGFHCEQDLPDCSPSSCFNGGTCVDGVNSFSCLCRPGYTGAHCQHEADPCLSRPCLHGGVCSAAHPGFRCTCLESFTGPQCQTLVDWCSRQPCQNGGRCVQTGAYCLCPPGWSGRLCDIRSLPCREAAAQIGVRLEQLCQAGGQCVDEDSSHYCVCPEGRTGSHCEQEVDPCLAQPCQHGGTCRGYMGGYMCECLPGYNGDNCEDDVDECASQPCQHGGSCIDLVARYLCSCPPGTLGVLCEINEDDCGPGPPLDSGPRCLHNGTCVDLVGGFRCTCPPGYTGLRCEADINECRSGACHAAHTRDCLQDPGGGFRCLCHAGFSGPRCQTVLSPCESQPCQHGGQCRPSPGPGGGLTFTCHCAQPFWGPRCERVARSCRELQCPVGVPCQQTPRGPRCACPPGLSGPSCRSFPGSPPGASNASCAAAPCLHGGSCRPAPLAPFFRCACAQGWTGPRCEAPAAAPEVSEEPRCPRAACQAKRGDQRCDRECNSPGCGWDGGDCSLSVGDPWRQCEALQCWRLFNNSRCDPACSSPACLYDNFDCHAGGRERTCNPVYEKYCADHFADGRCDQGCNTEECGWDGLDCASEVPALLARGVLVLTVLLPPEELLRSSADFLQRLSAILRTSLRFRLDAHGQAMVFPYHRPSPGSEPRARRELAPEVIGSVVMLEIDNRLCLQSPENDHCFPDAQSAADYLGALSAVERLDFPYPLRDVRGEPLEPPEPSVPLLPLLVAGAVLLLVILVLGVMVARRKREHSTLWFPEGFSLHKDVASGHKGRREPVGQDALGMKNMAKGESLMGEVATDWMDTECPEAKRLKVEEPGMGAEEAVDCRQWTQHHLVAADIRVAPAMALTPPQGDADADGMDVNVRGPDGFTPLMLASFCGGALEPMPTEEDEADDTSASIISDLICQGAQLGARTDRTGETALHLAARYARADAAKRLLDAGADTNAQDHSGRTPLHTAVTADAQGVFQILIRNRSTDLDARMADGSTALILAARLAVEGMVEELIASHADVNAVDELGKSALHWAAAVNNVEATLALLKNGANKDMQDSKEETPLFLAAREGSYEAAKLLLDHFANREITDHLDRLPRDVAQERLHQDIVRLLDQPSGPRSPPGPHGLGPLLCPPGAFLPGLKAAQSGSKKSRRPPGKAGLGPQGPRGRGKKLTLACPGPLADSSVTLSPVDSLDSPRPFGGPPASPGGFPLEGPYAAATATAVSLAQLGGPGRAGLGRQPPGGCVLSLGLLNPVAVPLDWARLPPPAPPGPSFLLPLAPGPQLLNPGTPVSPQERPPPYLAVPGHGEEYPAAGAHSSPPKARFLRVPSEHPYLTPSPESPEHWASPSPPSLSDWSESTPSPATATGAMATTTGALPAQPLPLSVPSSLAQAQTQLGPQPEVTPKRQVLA

[20] = small-molecule microarray binders of probe aEGFR, primary screen, biochemical, biotinylated probe, 635/667 nm fluorescence (AID 1097); settings: higher = more signal;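 further: probe is a biotinylated anti-EGFR antibody binding compounds printed on slides; score combines fluorescence near 667 nm and signal to noise of each spot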

Structure (SMILES) | composite z-score [1] | composite z-score [2] | composite z-score [3] | composite z-score [4] | composite z-score [5] | composite z-score [6] | composite z-score [7] | z-score [8] | composite z-score [9] | composite z-score [10] | composite z-score [11] | z-score [12] | z-score [13] | z-score [14] | composite z-score [15] | z-score [16] | composite z-score [17] | composite z-score [18] | composite z-score [19] | composite z-score [20]
CCOC(=O)C[C@H]1[C@H](OC(=O)c2ccc(C(=O)c3ccccc3)cc2)[C@@H](NC(=O)CC(C)C)c2cc(OCCCO)ccc2N1C(=O)c1ccccc1 | -0.399 | 0.275 | -0.0266 | 0.542 | 1.2 | 0.807 | 0.996 | -0.16 (inactive) | 0.766 | 0.0129 | 1.34 | -0.327 (inactive) | -0.333 (inactive) | 0.276 (inactive) | 2.03 | -0.747 (inactive) | 0.0769 | 0.937 | 0.961 | 0.0807
CCOC(=O)C[C@H]1[C@H](OC(=O)c2ccc(-c3ccccc3)cc2)[C@@H](NC(=O)CC(C)C)c2cc(OCCCO)ccc2N1C(=O)c1ccc2ccccc2n1 | -0.459 | 0.176 | -0.149 | 0.205 | 0.458 | 0.491 | 0.76 | 0.375 (inactive) | 0.185 | 0.1 | -0.069 | -1.13 (inactive) | -0.832 (inactive) | -0.656 (inactive) | 1.15 | -0.0583 (inactive) | -0.145 | 0.481 | 0.753 | -0.0828
C=CCOC(=O)[C@@]1(Cc2ccccc2)C[C@H]2CO[C@H](c3ccc(OC)cc3)N2C1=O | -0.442 | 0.366 | -0.12 | 0.252 | 0.0925 | -0.294 | 0.209 | -1.33 (inactive) | -0.135 | 0.0373 | 0.262 | -2.65 (inactive) | -3.58 (inactive) | 0.0326 (inactive) | 0.317 | 0.1 (inactive) | -0.126 | 0.224 | 0.408 | -0.15
O=C1[C@H]2C=C(I)[C@H](C[C@@H]2OCCOCCO)[C@@]12CO2 | -0.444 | 0.97 | -0.0877 | 0.454 | 0.67 | -0.183 | 0.653 | 0.843 (inactive) | -0.192 | 0.0722 | 0.582 | 0.0387 (inactive) | -0.342 (inactive) | -0.155 (inactive) | 0.6 | -0.935 (inactive) | -0.239 | 0.513 | 0.733 | -0.027
CCOC(=O)C[C@H]1[C@H](OC(=O)c2ccc(C(=O)c3ccccc3)cc2)[C@@H](NC(=O)c2ccc3ccccc3n2)c2cc(OCCCO)ccc2N1C(=O)Cc1ccc(OC)cc1 | -0.379 | 0.123 | -0.0807 | 0.289 | 0.599 | 0.252 | -0.261 | 0.673 (inactive) | 0.121 | 0.0501 | 0.517 | 1 (inactive) | 1.04 (inactive) | 0.949 (inactive) | 1.36 | -0.57 (inactive) | -0.157 | 0.842 | 0.312 | -0.206
CC[C@@H]1O[Si](C(C)C)(C(C)C)c2c1cc(-c1cc(C)c(OC)c(C)c1)nc2-c1ccc(Oc2ccccc2)cc1 | -0.119 | -0.259 | -0.0881 | -0.0323 | 0.0131 | 0.437 | -0.595 | 0.838 (inactive) | -0.0965 | 0.0808 | -0.0555 | 0.0662 (inactive) | 0.131 (inactive) | -0.798 (inactive) | -0.346 | -0.333 (inactive) | -0.123 | 0.0174 | 0.0178 | -0.162
CCCNC(=O)[C@@]1(C)c2ccccc2C(=O)N(c2ccc(C)cn2)[C@H]1c1ccc(CO)cc1 | 0.294 | 0.0231 | -0.0692 | -0.281 | 0.0657 | 0.638 | 0.781 | 0.683 (inactive) | -0.215 | -0.219 | -0.266 | -0.788 (inactive) | -0.164 (inactive) | -0.145 (inactive) | 3.4 | -0.618 (inactive) | -0.0352 | 0.146 | -0.0421 | -0.0828
COc1ccc(CCNC(=O)[C@@]2(Sc3ccc(C)cc3)CC(=O)N(Cc3ccccc3C(F)(F)F)[C@@H]2c2ccc(CO)cc2I)cc1 | 0.673 | -1.11 | -0.156 | 0.116 | -1.11 | 1.99 | 1.01 | -1.08 (inactive) | -0.261 | -0.236 | 1 | -1.65 (inactive) | -4.64 (inactive) | 1.22 (inactive) | 1.97 | 0.404 (inactive) | -0.0668 | -1.46 | -1.03 | -0.264
COCCOC(=O)N1C(=O)[C@@]2(c3cc(C#CC4(O)CCCCCC4)ccc31)[C@H](C(=O)N1CCc3cc(OC)c(OC)cc3C1)[C@H]1C(=O)O[C@H](c3ccccc3)[C@H](c3ccccc3)N1[C@@H]2c1ccc(OCCO)cc1 | -0.409 | 0.502 | 0.0088 | 0.467 | 1.24 | 0.675 | 1.18 | 1 (inactive) | 0.198 | -0.0994 | 1.54 | 1.98 (inactive) | 0.932 (inactive) | 4.4 (inactive) | 2.03 | 0.0446 (inactive) | -0.0585 | 1.3 | 1.09 | -0.0234
NC(=O)[C@@]1(Cc2ccccc2)COC(c2ccc(OCCCO)cc2)=N1 | 0.634 | 0.758 | -0.0594 | -0.281 | 0.29 | 1.37 | 1.16 | 1.47 (inactive) | 0.252 | -0.0684 | -0.57 | 1.2 (inactive) | 0.196 (inactive) | 1.19 (inactive) | 3.05 | 1.05 (inactive) | -0.0736 | -0.555 | -0.537 | -0.136
